Test results: PubChem BioAssay (NCI)
About 83,000 compounds went through this panel and 20% of them were active in at least one assay; those are over-represented in the sample as a whole.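 Method: cells in 96-well plates; compound added at one concentration; 48 h incubation; percent growth measured; values under 10 scored active.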 Activity calls are given as the source filed them.

What was measured:
Assay in all cases: NCI-60 one-dose screen, 48 h (100 = growth as untreated, 0 = no growth, -100 = all killed)
RPMI-8226 leukemia = details: 10 µM unless noted
OVCAR-8 ovarian = details: 10 µM unless noted
OVCAR-5 ovarian = details: 10 µM unless noted
OVCAR-4 ovarian = details: 10 µM unless noted
IGROV1 ovarian = details: 10 µM unless noted
OVCAR-3 ovarian = details: 10 µM unless noted
HS 578T breast = details: 10 µM unless noted
NCI/ADR-RES ovarian = details: 10 µM unless noted
T-47D breast = details: 10 µM unless noted
MDA-MB-435 melanoma = details: 10 µM unless noted
SW-620 colon = details: 10 µM unless noted
MCF7 breast = details: 10 µM
HCT-116 colon = details: 10 µM unless noted
HCC-2998 colon = details: 10 µM unless noted
KM12 colon = details: 10 µM unless noted
BT-549 breast = details: 10 µM unless noted
SK-OV-3 ovarian = details: 10 µM unless noted

Measured: growth

CNCCNc1nc2ccccc2c2c(=O)c3cc(F)ccc3sc12
active: RPMI-8226 leukemia -3.62% | T-47D breast -13.4% | MDA-MB-435 melanoma -61.1% | SW-620 colon -63.3% | MCF7 breast -44.5% | HCT-116 colon 0.271% | HCC-2998 colon -41.8% | KM12 colon -33.8%
inactive: OVCAR-8 ovarian 17.3% | OVCAR-5 ovarian 86.4% | OVCAR-4 ovarian 49.1% | IGROV1 ovarian 37.6% | OVCAR-3 ovarian 40.4% | HS 578T breast 56.9% | NCI/ADR-RES ovarian 62.4%

O=C(/C=C/c1ccc(Cl)cc1)c1ccc(Nc2nc(NCCO)nc(Nc3ccc(Cl)cc3)n2)cc1
active: RPMI-8226 leukemia -3.49% | MCF7 breast -31.3% | HCT-116 colon -78.9%
inactive: OVCAR-8 ovarian 70.8% | OVCAR-5 ovarian 94.3% | OVCAR-4 ovarian 52.8% | OVCAR-3 ovarian 63.2% | HS 578T breast 77.2% | NCI/ADR-RES ovarian 84.6% | T-47D breast 36.1% | BT-549 breast 68% | MDA-MB-435 melanoma 62.2% | SW-620 colon 62.6% | HCC-2998 colon 20.2% | KM12 colon 18.7%

COC(=O)c1ccc(NC(=O)CSc2nc3ccccc3c(=O)n2-c2ccccc2)cc1
inactive: RPMI-8226 leukemia 89.4% | OVCAR-8 ovarian 101% | OVCAR-5 ovarian 94.7% | OVCAR-4 ovarian 90.6% | IGROV1 ovarian 90.9% | OVCAR-3 ovarian 92.6% | HS 578T breast 101% | NCI/ADR-RES ovarian 104% | T-47D breast 92.1% | MDA-MB-435 melanoma 104% | SW-620 colon 105% | MCF7 breast 106% | HCT-116 colon 97.7% | HCC-2998 colon 98.8% | KM12 colon 99.8%

NCCOc1ncccc1/C=C1\c2ccccc2-c2ccc(F)cc21
active: RPMI-8226 leukemia -14.6% | KM12 colon 8.88%
inactive: OVCAR-8 ovarian 14.9% | OVCAR-5 ovarian 32.1% | OVCAR-4 ovarian 43.3% | IGROV1 ovarian 26.1% | OVCAR-3 ovarian 36.7% | HS 578T breast 44.2% | NCI/ADR-RES ovarian 29.9% | BT-549 breast 82.4% | MDA-MB-435 melanoma 60.7% | SW-620 colon 14.7% | MCF7 breast 14.9% | HCT-116 colon 15% | HCC-2998 colon 18.3%

CCOC(=O)c1cc2c(n1Cc1cc(OC)c(OC)c(OC)c1)-c1oncc1CCC2
active: OVCAR-3 ovarian -22% | NCI/ADR-RES ovarian 3.55% | MDA-MB-435 melanoma -53.9% | MCF7 breast 7.45% | HCT-116 colon 8.98%
inactive: RPMI-8226 leukemia 16.8% | OVCAR-8 ovarian 16.6% | OVCAR-5 ovarian 56.2% | SK-OV-3 ovarian 11.2% | IGROV1 ovarian 33.3% | HS 578T breast 18.2% | T-47D breast 74% | BT-549 breast 31.9% | SW-620 colon 21.5% | HCC-2998 colon 17.2% | KM12 colon 28.4%

O=C(Nc1ccc(F)c(Cl)c1)Nc1ccc(Cl)c(Cl)c1
active: MDA-MB-435 melanoma -7.47%
inactive: RPMI-8226 leukemia 65.8% | OVCAR-8 ovarian 92.4% | OVCAR-5 ovarian 114% | SK-OV-3 ovarian 84.3% | IGROV1 ovarian 73.6% | OVCAR-3 ovarian 61.1% | HS 578T breast 72.4% | NCI/ADR-RES ovarian 59.1% | T-47D breast 85.5% | BT-549 breast 64% | SW-620 colon 35% | MCF7 breast 55.1% | HCT-116 colon 50.6% | HCC-2998 colon 94.6% | KM12 colon 51.6%

COc1ccc(CCN2CCC(CN(C)Cc3cnn(-c4ccccc4)c3)CC2)cc1
inactive: RPMI-8226 leukemia 15.6% | OVCAR-8 ovarian 15.3% | OVCAR-5 ovarian 57.4% | SK-OV-3 ovarian 39.2% | IGROV1 ovarian 28.9% | OVCAR-3 ovarian 37.4% | HS 578T breast 67.1% | NCI/ADR-RES ovarian 12% | T-47D breast 36.4% | BT-549 breast 32.5% | MDA-MB-435 melanoma 38.1% | SW-620 colon 26% | MCF7 breast 12.4% | HCT-116 colon 21.5% | HCC-2998 colon 21.5% | KM12 colon 22.5%

O=C(CSc1ccc2nnc(-c3cccc(F)c3)n2n1)Nc1ccc2c(c1)OCO2
inactive: RPMI-8226 leukemia 52.3% | OVCAR-8 ovarian 53.4% | OVCAR-5 ovarian 113% | SK-OV-3 ovarian 100% | IGROV1 ovarian 54.8% | OVCAR-3 ovarian 48.3% | HS 578T breast 76.4% | NCI/ADR-RES ovarian 48.4% | T-47D breast 56.2% | BT-549 breast 88.3% | MDA-MB-435 melanoma 89.5% | SW-620 colon 92.8% | MCF7 breast 36.4% | HCT-116 colon 62.1% | HCC-2998 colon 109% | KM12 colon 73.5%

C[n+]1c2ccccc2nc2ccc(NCCO)cc21
inactive: RPMI-8226 leukemia 66.8% | OVCAR-8 ovarian 82.1% | OVCAR-5 ovarian 102% | SK-OV-3 ovarian 112% | IGROV1 ovarian 63.9% | OVCAR-3 ovarian 79.2% | HS 578T breast 82.7% | NCI/ADR-RES ovarian 86.4% | T-47D breast 91.9% | BT-549 breast 105% | MDA-MB-435 melanoma 98.4% | SW-620 colon 96.6% | MCF7 breast 84.8% | HCT-116 colon 94.2% | HCC-2998 colon 116% | KM12 colon 92%

CCOC(=O)c1c(Cl)c2c(n1Cc1ccccc1)-c1oncc1CCC2
inactive: RPMI-8226 leukemia 50.6% | OVCAR-8 ovarian 84.3% | OVCAR-5 ovarian 95.3% | SK-OV-3 ovarian 95.2% | IGROV1 ovarian 75.1% | OVCAR-3 ovarian 39.5% | HS 578T breast 69.7% | NCI/ADR-RES ovarian 43.5% | T-47D breast 80.7% | BT-549 breast 87.6% | SW-620 colon 39.5% | MCF7 breast 37.5% | HCT-116 colon 50.3% | HCC-2998 colon 61.8% | KM12 colon 53.1%
active: MDA-MB-435 melanoma -12.9%

Cc1ccc(CN2CCC(C(=O)Nc3ccc(-c4cc5ccccc5[nH]4)cc3)CC2)o1
inactive: RPMI-8226 leukemia 20.5% | OVCAR-8 ovarian 53.3% | OVCAR-5 ovarian 98.1% | SK-OV-3 ovarian 107% | IGROV1 ovarian 61% | OVCAR-3 ovarian 49.4% | HS 578T breast 67% | NCI/ADR-RES ovarian 44.3% | T-47D breast 92.1% | BT-549 breast 72.5% | MDA-MB-435 melanoma 58.9% | SW-620 colon 66% | MCF7 breast 64.1% | HCT-116 colon 49.9% | HCC-2998 colon 79.4% | KM12 colon 24.4%

Cn1c(/C=C(\C#N)c2cccc(C(F)(F)F)c2)nc2c(N3CCOCC3)nc(Cl)nc21
inactive: NCI/ADR-RES ovarian 20.1% | HCC-2998 colon 14% | KM12 colon 19.1%
active: RPMI-8226 leukemia -23.4% | OVCAR-8 ovarian 7.88% | OVCAR-5 ovarian -53.7% | OVCAR-4 ovarian -56.4% | IGROV1 ovarian -27.7% | OVCAR-3 ovarian -85% | HS 578T breast -12% | BT-549 breast -13.1% | MDA-MB-435 melanoma -91.5% | SW-620 colon -68.8% | MCF7 breast -54.1% | HCT-116 colon -85.5%

CC1=NCC2NC(=O)NC(C)=C12 (centres undefined)
inactive: RPMI-8226 leukemia 100% | OVCAR-8 ovarian 105% | OVCAR-5 ovarian 97.4% | OVCAR-4 ovarian 106% | OVCAR-3 ovarian 105% | HS 578T breast 93.6% | NCI/ADR-RES ovarian 106% | T-47D breast 113% | BT-549 breast 96.4% | MDA-MB-435 melanoma 98.4% | SW-620 colon 99.9% | MCF7 breast 111% | HCT-116 colon 101% | HCC-2998 colon 113% | KM12 colon 104%

CCCCN1CCN(c2ccc3nc(-c4ccc5nc(-c6ccc(OC)c(OC)c6)[nH]c5c4)[nH]c3c2)CC1
inactive: OVCAR-5 ovarian 13.7% | NCI/ADR-RES ovarian 91% | T-47D breast 17.6%
active: RPMI-8226 leukemia -19% | OVCAR-8 ovarian 3.24% | OVCAR-4 ovarian -46.1% | OVCAR-3 ovarian -46.8% | HS 578T breast -18.7% | BT-549 breast -59% | MDA-MB-435 melanoma -64.5% | SW-620 colon -50.8% | MCF7 breast -67.2% | HCT-116 colon -80.2% | HCC-2998 colon -70.2% | KM12 colon -53.5%

CCOc1cc(Cl)c(C(C)NC(=O)c2cccc(OC)c2)cc1OCC (centres undefined)
active: RPMI-8226 leukemia -6.93% | OVCAR-8 ovarian -19.9% | OVCAR-3 ovarian -82.5% | NCI/ADR-RES ovarian 1.86% | BT-549 breast -27.7% | MDA-MB-435 melanoma -28.6% | SW-620 colon -50.9% | MCF7 breast 3.38% | HCT-116 colon -57.5% | HCC-2998 colon -85.1% | KM12 colon 0.624%
inactive: OVCAR-5 ovarian 30.2% | SK-OV-3 ovarian 35.4% | IGROV1 ovarian 28.2% | HS 578T breast 18% | T-47D breast 13.5%

COc1cc(-c2c3c(c(Br)n2Cc2ccccc2)-c2nc(N)sc2CC3)cc(OC)c1OC
inactive: RPMI-8226 leukemia 71.9% | OVCAR-8 ovarian 89.2% | OVCAR-5 ovarian 107% | SK-OV-3 ovarian 107% | IGROV1 ovarian 110% | OVCAR-3 ovarian 95.6% | HS 578T breast 80% | NCI/ADR-RES ovarian 87.4% | T-47D breast 63.8% | BT-549 breast 94.1% | MDA-MB-435 melanoma 35.8% | SW-620 colon 74.9% | MCF7 breast 61.4% | HCT-116 colon 69.2% | HCC-2998 colon 96.3% | KM12 colon 88.6%

O=C(Nc1ccc(Cl)cc1)N1CCN(c2ccc3nncn3n2)CC1
inactive: OVCAR-8 ovarian 30.5% | OVCAR-5 ovarian 87.2% | IGROV1 ovarian 72.3% | NCI/ADR-RES ovarian 63.2% | BT-549 breast 43.4%
active: RPMI-8226 leukemia -20.9% | SK-OV-3 ovarian -3.29% | OVCAR-3 ovarian -7.82% | HS 578T breast -40.7% | T-47D breast -54.9% | MDA-MB-435 melanoma -81.4% | SW-620 colon -88% | MCF7 breast -53.4% | HCT-116 colon -83.4% | HCC-2998 colon -33.6% | KM12 colon -40.8%

COc1ccc(C2=C(c3cccc(OC)c3)C(=O)c3ccc(C)nc3C2=O)cc1
inactive: RPMI-8226 leukemia 47.2% | OVCAR-8 ovarian 42.3% | OVCAR-5 ovarian 104% | IGROV1 ovarian 43% | HS 578T breast 52.5% | NCI/ADR-RES ovarian 17.1% | MDA-MB-435 melanoma 32.2% | SW-620 colon 23.6% | MCF7 breast 23.7% | HCT-116 colon 11.2% | HCC-2998 colon 84.6% | KM12 colon 28.6%
active: OVCAR-4 ovarian -95.8% | OVCAR-3 ovarian 7.59% | T-47D breast -41.4%

COC(=O)/C(CCC=C(C)C)=C1\[C@@H](OC(C)=O)C[C@@]2(C)[C@H]1C[C@@H](O)[C@H]1[C@@]3(C)CC[C@H](NC(=O)c4cnccn4)[C@@H](C)[C@@H]3CC[C@@]12C
inactive: RPMI-8226 leukemia 75.8% | OVCAR-8 ovarian 92.5% | OVCAR-5 ovarian 109% | OVCAR-4 ovarian 98.4% | IGROV1 ovarian 107% | OVCAR-3 ovarian 108% | HS 578T breast 96.4% | NCI/ADR-RES ovarian 99.4% | T-47D breast 87.4% | MDA-MB-435 melanoma 103% | SW-620 colon 104% | MCF7 breast 96% | HCT-116 colon 93.1% | KM12 colon 102%
